{"source": "PubChem BioAssay (NCATS)", "note": "Records with an inconclusive call do not appear. Unmarked numbers belong to inactive results. The source made the active and inactive calls. Unless noted, calls follow the shape of the dose curve; as a rule, active = well fitted curve in the direction sought with a large enough effect; inconclusive = small, poorly fitted or top-dose-only effect, or another doubt; inactive = no such curve, though single readings can be large; an effect the other way counts as inactive or inconclusive."}
{"target": "Mitogen-activated protein kinase 10 (Mus musculus) (UniProt Q61831)", "test": "JNK3 AlphaScreen Assay (AID 530; active = well fitted curve in either direction with a large enough effect, not every such curve was filed as active;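 also: kinase came from lysate of stimulated human HepG2 cells; % is scaled to controls: 0 for no effect and ±100 for the full control effect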)", "conditions": "JNK3 lysate, c-Jun phosphorylation; series mostly up to 57.1 µM; activity change, negative = inhibition: at the top concentration", "method_in_brief": "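Biotinylated GST-cJun(1-79) served as substrate for JNK3 in HepG2 lysates stimulated with IL-1beta and TNF-alpha. ATP was 10 uM final, pH 7.6. Ser73 phosphorylation was quantified by AlphaScreen (680 nm excitation).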"}
{"molecule": "CC(=O)O[C@H]1C(=O)[C@@]2(C)[C@H]([C@H](OC(=O)c3ccccc3)[C@]3(O)C[C@H](OC(=O)[C@H](O)[C@@H](NC(=O)c4ccccc4)c4ccccc4)C(C)=C1C3(C)C)[C@]1(OC(C)=O)CO[C@@H]1C[C@@H]2O", "activity change, negative = inhibition": "-14.2%"}
{"molecule": "Cc1ccc(N)cc1O", "activity change, negative = inhibition": "-14.4%"}
{"molecule": "COc1ccc(C[C@H](N)C(=O)N[C@@H]2[C@H](O)[C@H](n3cnc4c(N(C)C)ncnc43)O[C@@H]2CO)cc1", "activity change, negative = inhibition": "0.545% [at 25.6 µM]"}
{"molecule": "COc1ccc2c(OC)c3ccoc3nc2c1OC", "outcome": "inactive"}
{"molecule": "Nc1ccccc1N", "activity change, negative = inhibition": "-19.3%"}
{"molecule": "CC(=O)O[C@@H]1CC(C)=C2[C@H]1[C@H](C)CC[C@H]2/C=C(\\C)C(=O)O", "activity change, negative = inhibition": "12.7%"}
{"molecule": "Cc1ccccc1CN1C2=NCCN2C(=O)C2=C1CCN(Cc1ccccc1)C2", "activity change, negative = inhibition": "-0.448% [at 11.4 µM]"}
{"test_system": "not listed separately", "test": "Cell Viability - N2a (AID 540);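 also: cells exposed to compound for 40 h at 37 °C; plate controls were DMSO alone for no effect and tamoxifen control for full effect; nearly all actives have a fitted effect of over 45% in size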", "conditions": "N2a mouse neuroblastoma cell viability; series mostly up to 92.2 µM; activity change, negative = cytotoxicity: at the top concentration", "method_in_brief": "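N2a mouse neuroblastoma, 1500 cells/well, 5 hr settle; compound 40 hr, 37 °C; CellTiter-Glo 20 min RT; luminescence; Hill-fit AC50.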", "units": {"activity change, negative = cytotoxicity": "%"}}
{"molecule": "Cc1ccc(N)cc1O", "activity change, negative = cytotoxicity": -11.6}
{"molecule": "Nc1ccccc1N", "activity change, negative = cytotoxicity": -22.9}
{"molecule": "CC(=O)O[C@@H]1CC(C)=C2[C@H]1[C@H](C)CC[C@H]2/C=C(\\C)C(=O)O", "activity change, negative = cytotoxicity": -2.8}
{"test_system": "not listed separately", "test": "Cell Viability - NIH 3T3 (AID 541); also: nearly all actives have a fitted effect of over 25% in size; also: potency is read from the fitted curve at half-maximal effect;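 as to activity change, negative = cytotoxicity: plate controls were DMSO alone for no effect and tamoxifen positive control for full effect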", "conditions": "NIH 3T3 cell viability, qHTS; series mostly up to 92.2 µM; activity change, negative = cytotoxicity: at the top concentration", "method_in_brief": "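qHTS format; 40 hr compound exposure, 37 °C; CellTiter-Glo luminescence (cellular ATP) read-out after 20 min at RT. Decrease in ATP = cytotoxicity; AC50 from standard Hill fit.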", "units": {"activity change, negative = cytotoxicity": "%"}}
{"molecule": "Cc1ccc(N)cc1O", "activity change, negative = cytotoxicity": -9.51}
{"molecule": "Nc1ccccc1N", "Potency": "6.31 µM (active)"}
{"molecule": "CC(=O)O[C@@H]1CC(C)=C2[C@H]1[C@H](C)CC[C@H]2/C=C(\\C)C(=O)O", "activity change, negative = cytotoxicity": -23.5}
{"test_system": "not listed separately", "test": "Cell Viability - HUV-EC-C (AID 542); also: % is scaled to controls: 0 for no effect and ±100 for the full control effect; nearly all actives have a fitted effect of over 35% in size", "conditions": "HUV-EC-C endothelial cell viability, qHTS; series mostly up to 92.2 µM; activity change, negative = cytotoxicity: at the top concentration", "from_the_text": "NIH Chemical Genomics Center [NCGC]\nNIH Molecular Libraries Screening Centers Network [MLSCN]\nNational Institutes of Environmental Health Sciences [NIEHS]\nNational Toxicology Program [NTP]\nWe have developed a 1536-well cell-based assay for quantitative high throughput screening (qHTS) against a number of cell lines to determine in vitro cytotoxicity of small molecules. This particular assay uses the HUV-EC-C cell line which is derived from normal human vascular endothelial cells.\nNCGC Assay Protocol Summary:\nThe CellTiter-Glo luminescent cell viability assay (Promega) is a homogeneous method to measure the number of viable cells in culture. The end point readout of this assay is based on quantitation of intracellular ATP, an indicator of metabolic activity, using the luciferase reaction. Luciferase catalyzes the oxidation of beetle Luciferin to oxyluciferin and light in the presence of ATP. The luminescent signal is proportional to amount of ATP present.\nUsing the CellTiter-Glo luminescent cell viability assay, the amount of cellular ATP was measured in the HUV-EC-C cell line with complete culture medium following compound treatment for 40 hours. The assay was performed in opaque white Kalypsys 1536-well plates. In the screen, tamoxifen and doxorubicin were used as positive controls. Library compounds were measured for their ability to cause acute toxicity in the cell line, as reflected by a decrease in intracellular ATP levels, in a concentration-dependent manner. […] AC50 values were determined from concentration-response data modeled with the standard Hill equation.\nqHTS protocol for CellTiter Glo HUV-EC-C cellular assay\n[Step] [Parameter] [Value] [Description]\n1. Reagent; 5 uL; 1000 HUV-EC-C cells/well\n2. Time; 5 hr; 37 °C incubation\n4. Controls; 23 nL; Tamoxifen 0.34 uM to 100 uM & Doxorubicin 0.02 nM to 100 uM\n5. Time; 40 hr; 37 °C incubation\n6. Reagent; 5 uL; CellTiter Glo reagent\n7. […]\n8. Detection; Luminescence; Viewlux plate reader\nKeywords: cell viability, cytotoxicity, HUV-EC-C cell line, luminescence, NTPHTS, NTPHTS_NCGC, NIEHS, EPA, DSSTox, MLSMR, MLSCN, NIH Roadmap, qHTS, NCGC", "units": {"activity change, negative = cytotoxicity": "%"}}
{"molecule": "Cc1ccc(N)cc1O", "activity change, negative = cytotoxicity": -0.327}
{"molecule": "Nc1ccccc1N", "activity change, negative = cytotoxicity": -27.8}
{"molecule": "CC(=O)O[C@@H]1CC(C)=C2[C@H]1[C@H](C)CC[C@H]2/C=C(\\C)C(=O)O", "activity change, negative = cytotoxicity": 3.61}
